Test [1] in a line: qHTS assay to identify aromatase inhibitors - cell viability counter screen (AID 743084).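 Note: cells stimulated with testosterone during compound exposure; nearly all actives have a fitted effect of over 55% in size.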 Note: potency is the fitted concentration of half-maximal effect. In general terms: In qHTS, concentration-response curves come from the screen itself.
Test [2] in a line: qHTS assay to identify small molecule that activate the aryl hydrocarbon receptor (AhR) signaling pathway - cell viability counter screen (AID 743086).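 Note: HepG2 liver cells carrying the AhR DRE luciferase reporter; series mostly up to about 70 µM; nearly all actives have a fitted effect of over 45% in size.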 The procedure, abridged: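 HepG2-AhR-luc (HG2L7.5c1) cells, 4000/well, were preincubated 5 h at 37C, exposed to compound in qHTS format for 24 hr at 37C, then given CellTiter-Fluor for 30 min; viability was read as fluorescence in the reporter wells.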

Test [3] concerns the target Peroxisome proliferator-activated receptor gamma (Homo sapiens) (UniProt P37231). The test is described as follows: qHTS assay to identify small molecule agonists of the peroxisome proliferator-activated receptor gamma (PPARg) signaling pathway (AID 743094; active = well fitted activation curve with a large enough effect in the signal ratio in the repeat runs, not every such curve was filed as active; the % refers to the signal ratio). In a few lines:
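Quantitative HTS agonist mode: stable HEK293H line with UAS-beta-lactamase reporter under PPARg control, 17 h compound exposure at 37C, fluorescence after 1 h FRET substrate loading at room temperature.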

A short description of test [4]: qHTS assay to identify small molecule antagonists of the peroxisome proliferator-activated receptor gamma (PPARg) signaling pathway - cell viability counter screen (AID 743194). Note: nearly all actives have a fitted effect of over 55% in size. Note: potency is the fitted concentration of half-maximal effect. In a few lines:
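PPARg-UAS-bla HEK293H cells were plated, rested 5 h at 37 C, then treated with compounds plus rosiglitazone (50 nM final) for 17 h at 37 C; viability was then read by CellTiter-Glo luminescence after 30 min at room temperature.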

Test [5] can be described thus: qHTS assay for small molecule activators of the heat shock response signaling pathway - cell viability counter screen (AID 743209). Note: nearly all actives have a fitted effect of over 50% in size. The procedure, abridged:
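First, HSE-bla HeLa cells were seeded at 1500 cells/well and kept overnight at 37 C. Next, compounds were pinned in and incubated 5 h. After the FRET substrate step, CellTiter-Glo was added and luminescence read 30 min later.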

The nature of test [6]: qHTS assay for small molecule activators of the heat shock response signaling pathway (AID 743210; active = well fitted activation curve with a large enough effect in the signal ratio in the repeat runs, with a control signal flat, not every such curve was filed as active; the % refers to the signal ratio; note: series mostly up to about 63 µM). In a few lines:
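HSE-bla HeLa cells (beta-lactamase reporter under heat shock response elements) were exposed to compounds for 5 h at 37 C, then loaded with LiveBLAzer B/G FRET substrate for 2.5 h at room temperature before fluorescence reading.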

Test [7] is described as follows: qHTS assay for small molecule agonists of the antioxidant response element (ARE) signaling pathway - cell viability counter screen (AID 743203; calls by dose curve; note: nearly all actives have a fitted effect of over 55% in size; note: potency is the fitted concentration of half-maximal effect). In a few lines: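 Seeded at 2,000 cells/well, ARE-bla HepG2 cells were incubated 5 hrs before compound addition. After 16 hrs of treatment at 37C with 5% CO2, CellTiter-Glo reagent was added and luminescence read 30 min later.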

A short description of test [8]: qHTS assay for small molecule agonists of the antioxidant response element (ARE) signaling pathway (AID 743202; active = well fitted activation curve with a large enough effect in the signal ratio in the repeat runs, not every such curve was filed as active; the % refers to the signal ratio). In a few lines: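 Read-out: LiveBLAzer B/G FRET substrate fluorescence after 2 h at room temperature, following 16 h compound treatment at 37 C of HepG2 cells carrying an ARE-driven beta-lactamase reporter.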
In test [9] the target is Aryl hydrocarbon receptor (Homo sapiens) (UniProt P35869). The test is described as follows: qHTS assay to identify small molecule that activate the aryl hydrocarbon receptor (AhR) signaling pathway (AID 743085).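 Note: HG2L7.5c1 human HepG2 liver cells with stably integrated DRE-driven firefly reporter; series mostly up to about 70 µM; nearly all actives have a fitted effect of over 15% in size.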 The procedure, abridged:
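A multiplexed format paired cell viability (CellTiter-Fluor fluorescence) with AhR-dependent luciferase output (ONE-Glo luminescence) in the same wells of HepG2 DRE-luc cells after 24 h compound exposure at 37C.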

In test [10] the target is Peroxisome proliferator-activated receptor gamma (Homo sapiens) (UniProt P37231). The test is described as follows: qHTS assay to identify small molecule antagonists of the peroxisome proliferator-activated receptor gamma (PPARg) signaling pathway (AID 743191; calls by dose curve; note: series mostly up to about 63 µM; nearly all actives have a fitted effect of over 30% in size). In a few lines:
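GeneBLAzer PPARg UAS-bla HEK293H cells carrying a UAS-driven beta-lactamase reporter were plated at 3000 cells/well, preincubated 5 h at 37C, then given compound for 17 h at 37C; LiveBLAzer B/G FRET substrate was read after 1 h at room temperature.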

Inconclusive results are not listed. Unmarked numbers belong to inactive results. Calls of active or inactive are those of the source. Unless noted, calls come from the whole dose curve; as a rule, active = well fitted curve in the direction sought with a large enough effect in the repeat runs; inconclusive = weak or mixed curves; inactive = no such curve, though single readings can be large; an effect the other way counts as inactive or inconclusive.

Experimental findings from PubChem BioAssay (Tox21) are described below.
% is set by controls: 0 for no effect and ±100 for the full control effect.

Chain of Peroxisome proliferator-activated receptor gamma (Homo sapiens) (P37231 whole entry, looked up): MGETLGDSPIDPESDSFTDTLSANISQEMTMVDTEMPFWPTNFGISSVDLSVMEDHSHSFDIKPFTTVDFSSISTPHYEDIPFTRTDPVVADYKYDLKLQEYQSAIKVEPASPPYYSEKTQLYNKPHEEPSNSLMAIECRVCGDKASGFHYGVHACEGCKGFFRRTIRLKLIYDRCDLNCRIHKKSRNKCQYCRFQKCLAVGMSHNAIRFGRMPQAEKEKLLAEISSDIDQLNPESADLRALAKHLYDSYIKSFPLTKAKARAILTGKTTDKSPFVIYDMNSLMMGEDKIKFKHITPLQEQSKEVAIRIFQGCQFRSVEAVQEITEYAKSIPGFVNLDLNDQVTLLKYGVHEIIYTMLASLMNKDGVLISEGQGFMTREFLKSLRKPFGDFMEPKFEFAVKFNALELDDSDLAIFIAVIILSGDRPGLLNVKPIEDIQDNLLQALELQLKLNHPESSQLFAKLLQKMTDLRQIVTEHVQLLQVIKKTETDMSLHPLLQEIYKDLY
Chain of Aryl hydrocarbon receptor (Homo sapiens) (P35869 whole entry, looked up): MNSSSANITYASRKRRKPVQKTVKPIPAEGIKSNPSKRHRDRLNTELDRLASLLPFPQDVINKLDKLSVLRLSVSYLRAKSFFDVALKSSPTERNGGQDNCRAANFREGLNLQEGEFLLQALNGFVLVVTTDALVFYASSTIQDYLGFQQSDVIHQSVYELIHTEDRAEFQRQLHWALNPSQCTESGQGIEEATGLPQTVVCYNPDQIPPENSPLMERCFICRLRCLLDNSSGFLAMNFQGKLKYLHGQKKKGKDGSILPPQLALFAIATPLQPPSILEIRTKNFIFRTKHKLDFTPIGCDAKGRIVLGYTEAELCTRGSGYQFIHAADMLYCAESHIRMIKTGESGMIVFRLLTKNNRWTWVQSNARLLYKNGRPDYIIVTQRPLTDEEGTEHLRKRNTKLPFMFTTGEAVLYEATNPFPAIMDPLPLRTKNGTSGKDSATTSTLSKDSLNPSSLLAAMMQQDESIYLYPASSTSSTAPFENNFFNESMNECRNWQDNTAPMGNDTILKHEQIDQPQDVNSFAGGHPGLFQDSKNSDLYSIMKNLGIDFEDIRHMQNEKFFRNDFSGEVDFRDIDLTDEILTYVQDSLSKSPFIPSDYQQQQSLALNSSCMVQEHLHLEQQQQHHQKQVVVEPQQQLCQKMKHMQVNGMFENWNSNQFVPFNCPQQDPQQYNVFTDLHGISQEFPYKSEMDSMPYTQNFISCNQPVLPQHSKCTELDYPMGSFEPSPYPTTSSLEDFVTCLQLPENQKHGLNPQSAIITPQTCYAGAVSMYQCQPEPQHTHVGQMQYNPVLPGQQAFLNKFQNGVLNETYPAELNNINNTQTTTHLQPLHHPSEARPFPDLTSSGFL

As for `CCN(CC)c1cccc(O)c1`, the Potency result in test [1], in [2], in test [4], in test [5] and in [6] was “inactive” throughout. Further, the call in test [3] was inactive.

In the case of `BrC(Br)C(Br)Br`, the Potency result in [1], in test [4], in test [7] and in test [6] was “inactive” in each case. For the same compound, the compound was called inactive in test [3].

On to `CCCOC(=O)c1c(Cl)c(Cl)c(Cl)c(Cl)c1C(=O)OCCC`, for which the Potency entry in test [1], in test [2], in test [7], in test [5] and in test [6] was “inactive” throughout. Further, in [3], the outcome was inactive.

In the case of `CC1=CC[C@@H]2C[C@H]1C2(C)C`, the Potency result in [1] is “inactive”. In addition, in test [3], the compound was called inactive. In addition, the activity change, negative = cytotoxicity in [4] is -33.5% [at 13.2 µM]; in [5] it was -3.23% [at 13.2 µM]. Besides, the activation in test [8] was -11.5% [at 18.1 µM]. For the same compound, the viability change, negative = cytotoxic in [7] was -20.1% [at 18.1 µM].

For the compound `COc1cc(C(C)=O)ccc1OCCCN1CCC(c2noc3cc(F)ccc23)CC1`, the Potency entry in [1], in test [9], in test [4], in test [7], in [5] and in [6] was “inactive” in each case.

Take `CC(C)(O)CCc1ccccc1`: the Potency entry in test [1], in test [2], in [10], in test [4], in [8] and in [7] was “inactive” each time. Also, the Potency entry in test [5] and in test [6] was “inactive” each time. Further, in test [3], the result was inactive.

Turning to `COC(=O)C1=C(C)NC(C)=C(C(=O)OC(C)(C)CN(C)CCC(c2ccccc2)c2ccccc2)C1c1cccc([N+](=O)[O-])c1` (stereo not drawn), the Potency result in [1], in test [4], in [7], in [5] and in test [6] was “inactive” each time. In addition, the compound was classed as inactive in test [3].

Regarding `O=C(Nc1ccc(C(=O)O)c(O)c1)c1ccccc1`, the Potency result in test [1], in [2], in [4], in test [7], in test [5] and in [6] was “inactive” each time. For the same compound, the compound was called inactive in test [3].

For `CC(=O)OC(C)C[N+](C)(C)C` (stereo not drawn), the Potency entry in test [1], in [9], in [4], in [8], in test [7] and in test [5] was “inactive” each time.

Take `CCC(Cl)CC(Cl)C(Cl)C(Cl)C(Cl)C(C)Cl` (stereo not drawn): the Potency entry in test [1] and in test [2] was “inactive” each time. Besides, the result in test [3] was inactive. Also, the ratio activity, negative = inhibition in [10] is -28.9% [at 13.2 µM]. In addition, the activity change, negative = cytotoxicity in [4] is -22.8% [at 13.2 µM]; in test [5], 2.25% [at 13.2 µM]. Moreover, the activation in [8] is 7.21% [at 18.1 µM]. The viability change, negative = cytotoxic in test [7] was -17% [at 18.1 µM].

Consider `CC(CN(CCN(CC(C)OCCO)CC(C)OCCO)CC(C)OCCO)OCCO` (stereo not drawn), for which the Potency result in test [1], in test [2], in test [5] and in [6] was “inactive” throughout. In [3], the compound was called inactive. Further, the Potency in [4] was 37.5 µM (active); in test [7], 33.1 µM (active).

Regarding `Cc1cc([N+](=O)[O-])ccc1N`, the Potency in test [1] was 53.8 µM (active). The outcome in test [3] was inactive. Moreover, the Potency result in [4], in test [8] and in test [5] was “inactive” in each case.

In the case of `CCCCC(CC)COS(=O)(=O)O` (stereo not drawn), the Potency entry in [1], in [9], in test [4], in test [7], in [5] and in test [6] was “inactive” throughout.

Regarding `CCN(CC)CCOc1ccccc1C(=O)CCc1ccccc1`, the Potency result in test [1], in [9], in test [4], in test [5] and in test [6] was “inactive” each time.

Take `CC(C)(C)NCC(O)COc1cccc2c1C[C@H](O)[C@H](O)C2` (stereo partly drawn): the Potency entry in test [1], in test [9], in test [4], in test [5] and in [6] was “inactive” throughout. Moreover, the call in [3] was inactive.

For the compound `CCCCCC`, the Potency entry in test [1], in test [9], in test [4], in [8], in test [7] and in test [5] was “inactive” in each case. The Potency entry in test [6] is “inactive”.

As to `N[C@@H](Cc1cc(I)c(O)c(I)c1)C(=O)O`, the Potency entry in [1], in test [9], in test [4], in test [5] and in test [6] was “inactive” in each case. Moreover, in test [3], the compound was called inactive.

Consider `Nc1nc(-c2ccc([N+](=O)[O-])cc2)cs1`, for which the Potency result in test [1], in test [2], in test [10], in test [4], in [7] and in [5] was “inactive” throughout. For the same compound, in test [3], the result was inactive.

On to `CSCC[C@H](NC(=O)[C@H](Cc1c[nH]c2ccccc12)NC(=O)CCNC(=O)OC(C)(C)C)C(=O)N[C@@H](CC(=O)O)C(=O)N[C@@H](Cc1ccccc1)C(N)=O`, for which the Potency entry in test [1], in test [2], in [10], in test [4], in test [8] and in test [5] was “inactive” in each case. In addition, the compound was called inactive in [3].

For `Oc1ccc2c(c1)Cc1ccccc1-2`, the Potency entry in [1], in [2], in test [4], in [7], in test [5] and in test [6] was “inactive” each time. The compound was called inactive in [3].

For the compound `CC(C)Cc1ccc(CC(=O)O)cc1`, the Potency entry in test [1], in test [9], in test [4] and in test [8] was “inactive” throughout.

For the compound `O=C1OC(=O)c2c(Br)c(Br)c(Br)c(Br)c21`, the Potency result in test [1], in test [4], in [7], in [5] and in test [6] was “inactive” each time. Also, the compound was called inactive in test [3].

For `Nc1ccc(S(=O)(=O)NCc2ccccc2)cc1`, the Potency result in [1], in test [2], in test [10], in test [4], in test [8] and in test [7] was “inactive” throughout. Also, in test [5], the Potency result was “inactive”. In test [3], the compound was called inactive.

With `CCCCCCC(O)CCCCCCCCCCC(=O)OC` (stereo not drawn), the Potency result in test [2], in [8], in test [7] and in test [5] was “inactive” throughout.

With `CCCCCCCCCCCCCCCCCC(=O)OCC(CC)CCCC` (stereo not drawn), the Potency entry in [9], in [2], in [10], in [4], in test [7] and in [5] was “inactive” in each case. Further, the Potency entry in test [6] was “inactive”. The outcome in test [3] was inactive.

In the case of `CCN(CC)CC(=O)Nc1c(C)cccc1C(=O)OC`, the Potency entry in test [4], in test [7], in test [5] and in [6] was “inactive” throughout.

On to `CS(=O)(=O)c1ccc([C@@H](C[C@H]2CCC(=O)C2)C(=O)Nc2cnccn2)cc1Cl`, for which the Potency result in test [9], in [10], in test [4], in test [7] and in test [5] was “inactive” throughout. For the same compound, the compound was classed as inactive in test [3].
